The campaign covered roughly 5,500 compounds. About 2,000 (36%) were called active. Roughly 18% stayed inconclusive and do not appear here. Rule as the data show it: active = normalized growth mostly below about 0.91 (no sharp cut-off); inconclusive = no clear call, values can overlap the other calls; inactive = mostly above about 0.92. The list shows a part of the results.
Experiment: chemical genetic growth profiling, strain panel (AID 1159580);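 also: tested at 20 µM; growth read once vehicle control cultures reached saturation at 30 °C; 1 = growth at the plate median or of vehicle wells; lower values mean less growth of the strain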
Details: S. cerevisiae deletion strains, growth OD

Measured: normalized growth

CC1=C(/C=C/C(C)=C/C=C/C(C)=C/C=C/C=C(C)/C=C/C=C(C)/C=C/C2=C(C)CCCC2(C)C)C(C)(C)CCC1
inactive: locus YJR043C, strain POL32, active compounds read low 1.01 | locus YJR066W, strain TOR1, active compounds read low 0.974 | locus YKL009W, strain mrt4, active compounds read low 0.941 | locus YKL068W, active compounds read low 1.01 | locus YKL085W, strain MDH1 (second series), active compounds read low 0.983 | locus YKL085W, strain MDH1, active compounds read low 0.983 | locus YKL160W, strain elf1, active compounds read low 0.927 | locus YKR001C, strain vps1, active compounds read low 0.986 | locus YKR026C, strain gcn3, active compounds read low 0.987 | locus YKR091W, strain srl3, active compounds read low 0.991 | locus YLL001W, strain dnm1, active compounds read low 0.926 | locus YLL026W, active compounds read low 0.999 | locus YLL041C, strain sdh2, active compounds read low 1.03 | locus YLR027C, strain aat2, active compounds read low 0.998 | locus YLR039C, strain RIC1, active compounds read low 0.996 | locus YLR058C, strain SHM2, active compounds read low 1.01 | locus YLR102C, strain apc9, active compounds read low 0.997 | locus YLR113W, strain HOG1, active compounds read low 1.02 | locus YLR221C, strain rsa3, active compounds read low 0.977 | locus YLR258W, strain gsy2, active compounds read low 1.02 | locus YLR262C, strain YPT6 (second series), active compounds read low 0.941 | locus YLR262C, strain YPT6, active compounds read low 0.982 | locus YLR268W, strain sec22, active compounds read low 0.992 | locus YLR320W, strain mms22, active compounds read low 0.994 | locus YLR330W, strain CHS5, active compounds read low 1.01 | locus YLR342W, strain FKS1 (second series), active compounds read low 1.01 | locus YLR342W, strain FKS1, active compounds read low 0.981 | locus YLR357W, strain rsc2, active compounds read low 0.957 | locus YLR370C, strain arc18, active compounds read low 1 | locus YLR371W, strain rom2, active compounds read low 1 | locus YLR384C, strain iki3, active compounds read low 1 | locus YLR418C, strain cdc73, active compounds read low 0.993 | locus YML016C, strain PPZ1, active compounds read low 1 | locus YML032C, strain rad52, active compounds read low 1 | locus YML120C, strain ndi1, active compounds read low 0.962 | locus YML124C, strain tub3, active compounds read low 1 | locus YMR058W, strain fet3, active compounds read low 0.985 | locus YMR078C, strain ctf18, active compounds read low 1.03 | locus YMR125W, strain sto1, active compounds read low 0.929 | locus YMR129W, active compounds read low 0.996 | locus YMR205C, strain PFK2, active compounds read low 0.934 | locus YMR223W, strain ubp8, active compounds read low 1.01 | locus YMR231W, strain pep5, active compounds read low 0.997 | locus YMR263W, strain SAP30, active compounds read low 1.02 | locus YMR307W, strain GAS1, active compounds read low 1.06 | locus YNL067W, strain RPL9B, active compounds read low 1.01 | locus YNL071W, strain lat1, active compounds read low 0.984 | locus YNL153C, strain GIM3, active compounds read low 1.01 | locus YNL183C, strain NPR1, active compounds read low 0.97 | locus YNL209W, strain ssb2, active compounds read low 0.997 | locus YNL233W, strain BNI4, active compounds read low 1.01 | locus YNL248C, strain rpa49, active compounds read low 0.906 | locus YNL250W, strain rad50, active compounds read low 1.02 | locus YNL271C, strain bni1, active compounds read low 0.997 | locus YNL298W, strain CLA4, active compounds read low 0.991 | locus YNL307C, strain MCK1, active compounds read low 1.01 | locus YNL322C, strain KRE1 (second series), active compounds read low 0.993 | locus YNL322C, strain KRE1, active compounds read low 1.01 | locus YNR049C, strain mso1, active compounds read low 1.01 | locus YNR052C, strain pop2, active compounds read low 1 | locus YOL006C, strain TOP1, active compounds read low 1.01 | locus YOL012C, strain htz1 1.24 | locus YOL147C, strain pex11, active compounds read low 1.01 | locus YOR001W, strain rrp6, active compounds read low 1.07 | locus YOR061W, strain CKA2, active compounds read low 1.01 | locus YOR069W, strain VPS5, active compounds read low 1.01 | locus YOR070C, strain gyp1, active compounds read low 1 | locus YOR080W, strain dia2, active compounds read low 0.996 | locus YOR083W, strain WHI5, active compounds read low 0.94 | locus YOR106W, strain vam3, active compounds read low 0.922 | locus YOR136W, strain idh2, active compounds read low 1.02 | locus YOR144C, strain elg1, active compounds read low 1 | locus YOR184W, strain ser1, active compounds read low 1.01 | locus YOR231W, strain MKK1, active compounds read low 1.02 | locus YOR265W, strain rbl2, active compounds read low 0.992 | locus YOR270C, strain vph1, active compounds read low 0.875 | locus YOR290C, strain snf2, active compounds read low 0.953 | locus YOR316C, strain cot1, active compounds read low 1 | locus YPL051W, strain arl3, active compounds read low 1.02 | locus YPL078C, strain atp4, active compounds read low 0.931 | locus YPL106C, strain sse1, active compounds read low 1.03 | locus YPL240C, strain hsp82, active compounds read low 1 | locus YPL241C, strain CIN2, active compounds read low 1.01 | locus YPL256C, strain CLN2, active compounds read low 0.994 | locus YPR119W, strain clb2, active compounds read low 1.01 | locus YPR141C, strain kar3, active compounds read low 1.01 | locus YPR163C, strain tif3, active compounds read low 1 | locus YPR167C, strain met16, active compounds read low 1.01 | strain wtn01, active compounds read low 0.991

From PubChem BioAssay AID1159580 (chemical genetic matrix, 2015)
